Reference: PubChem BioAssay (Tox21)
Results filed as inconclusive are left out. Activity calls are given as the source filed them. Unless noted, the call rests on the fitted dose curve; in most records, active means well fitted curve in the direction sought with a large enough effect in the repeat runs; inconclusive means weak or mixed curves; inactive means no such curve, though single readings can be large; an effect the other way counts as inactive or inconclusive.

Legend:
[1] = qHTS assay to identify small molecule agonists of the peroxisome proliferator-activated receptor delta (PPARd) signaling pathway - cell viability counter screen (AID 743211); further: nearly all actives have a fitted effect of over 55% in size
Procedure, shortened: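 PPARd-bla HEK293H cells (3000/well) were pre-incubated 5 h at 37 C, then exposed to compound for 17 h at 37 C. After 2 h with LiveBLAzer substrate, CellTiter-Glo was added to the same wells; luminescence read after 30 min at room temperature.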

[2] = target: Peroxisome proliferator-activated receptor delta (Homo sapiens) (UniProt Q03181); experiment: qHTS assay to identify small molecule agonists of the peroxisome proliferator-activated receptor delta (PPARd) signaling pathway (AID 743212; calls by dose curve)
Peroxisome proliferator-activated receptor delta (Homo sapiens), sequence (Q03181 whole entry, looked up): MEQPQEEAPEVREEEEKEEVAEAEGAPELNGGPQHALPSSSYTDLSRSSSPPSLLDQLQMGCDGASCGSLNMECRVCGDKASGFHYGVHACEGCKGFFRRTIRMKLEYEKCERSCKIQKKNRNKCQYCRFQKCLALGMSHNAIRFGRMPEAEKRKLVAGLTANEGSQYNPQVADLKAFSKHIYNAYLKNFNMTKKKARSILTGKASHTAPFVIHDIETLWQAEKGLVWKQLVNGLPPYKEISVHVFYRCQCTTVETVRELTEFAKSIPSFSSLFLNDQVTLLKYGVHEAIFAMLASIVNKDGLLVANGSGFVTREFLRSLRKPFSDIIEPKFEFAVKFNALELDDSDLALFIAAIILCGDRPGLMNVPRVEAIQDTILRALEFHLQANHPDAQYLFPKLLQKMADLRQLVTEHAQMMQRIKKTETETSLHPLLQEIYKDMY
Procedure, shortened: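 Quantitative high-throughput agonist screen in a HEK293H beta-lactamase reporter line under UAS control. Compounds in DMSO, at 37 C. Fluorescence read after 2 h with FRET substrate at room temperature.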

[3] = qHTS assay to identify small molecule antagonists of the peroxisome proliferator-activated receptor delta (PPARd) signaling pathway - cell viability counter screen (AID 743213); further: nearly all actives have a fitted effect of over 50% in size
Procedure, shortened: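 Same-well viability: cells pre-incubated 5 h, dosed with compound plus 300 nM L165041, kept 17 h at 37 C, FRET substrate 2 h RT, then CellTiter-Glo 30 min RT and luminescence.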

[4] = target: Peroxisome proliferator-activated receptor delta (Homo sapiens) (UniProt Q03181); experiment: qHTS assay to identify small molecule antagonists of the peroxisome proliferator-activated receptor delta (PPARd) signaling pathway (AID 743215; active means well fitted inhibition curve with a large enough effect in the signal ratio in the repeat runs, not every such curve was filed as active; the % refers to the signal ratio;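 further: cells stimulated with agonist L165041 at 300 nM final during compound exposure; series mostly up to about 62 µM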)
Procedure, shortened: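 Antagonist-mode beta-lactamase reporter screen: HEK293H cells with UAS-bla under PPARd control, stimulated by 300 nM L165041 (final) alongside test compound for 17 h at 37 C, then FRET fluorescence after 2 h substrate incubation.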

[5] = qHTS assay to identify small molecule agonists of the farnesoid-X-receptor (FXR) signaling pathway - cell viability counter screen (AID 743218); further: nearly all actives have a fitted effect of over 45% in size
Procedure, shortened: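 In GeneBLAzer FXR-UAS-bla HEK 293T cells, compounds act for 16 h at 37 C. Cell viability is then scored in the reporter wells by CellTiter-Glo, 30 min at RT, luminescence.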

[6] = qHTS assay to identify small molecule antagonists of the farnesoid-X-receptor (FXR) signaling pathway - cell viability counter screen (AID 743221; active means well fitted cell-killing curve with a large enough effect in the repeat runs, not every such curve was filed as active; further: nearly all actives have a fitted effect of over 50% in size)
Procedure, shortened: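 GeneBLAzer FXR-UAS-bla HEK 293T cells, compound plus chenodeoxycholic acid (50 uM final), 16 h at 37 C. CellTiter-Glo added to the same wells after the beta-lactamase read; luminescence read after 30 min at room temperature as viability.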

[7] = target: Vitamin D3 receptor (Homo sapiens) (UniProt P11473); experiment: qHTS assay to identify small molecule agonists of the vitamin D receptor (VDR) signaling pathway (AID 743222; calls by dose curve)
Vitamin D3 receptor (Homo sapiens), sequence (P11473 whole entry, looked up): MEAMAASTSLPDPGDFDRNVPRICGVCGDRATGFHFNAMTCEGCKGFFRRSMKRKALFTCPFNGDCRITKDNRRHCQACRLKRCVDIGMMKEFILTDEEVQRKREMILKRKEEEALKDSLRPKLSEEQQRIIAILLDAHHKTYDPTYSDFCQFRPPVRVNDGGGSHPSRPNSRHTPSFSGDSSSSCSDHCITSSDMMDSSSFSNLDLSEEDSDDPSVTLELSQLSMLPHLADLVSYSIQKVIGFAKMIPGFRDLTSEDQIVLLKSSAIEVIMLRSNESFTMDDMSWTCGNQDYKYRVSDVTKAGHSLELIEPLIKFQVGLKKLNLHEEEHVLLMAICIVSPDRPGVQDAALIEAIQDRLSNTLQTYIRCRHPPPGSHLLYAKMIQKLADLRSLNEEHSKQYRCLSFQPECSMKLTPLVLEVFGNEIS
Procedure, shortened: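 Agonist activity measured in VDR-bla reporter cells. Exposure 16 h, 37C, 5% CO2; detection by B/G FRET substrate, 2 h RT.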

[8] = qHTS assay to identify small molecule agonists of the vitamin D receptor (VDR) signaling pathway - cell viability counter screen (AID 743224); further: series mostly up to about 63 µM; nearly all actives have a fitted effect of over 50% in size
Procedure, shortened: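 VDR-bla cell line, quantitative HTS format; 16 h compound incubation (37C, 5% CO2); ATP-based CellTiter-Glo luminescence measured in the reporter assay wells.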

[9] = qHTS assay to identify small molecule antagonists of the vitamin D receptor (VDR) signaling pathway - cell viability counter screen (AID 743225); further: nearly all actives have a fitted effect of over 50% in size
Procedure, shortened: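 VDR-UAS-bla HEK 293T cells were plated and incubated 4 h at 37C, then dosed with compound plus 3 nM (final) 1-alpha,25-dihydroxyvitamin D3 for 16 h. After the 2 h beta-lactamase read, viability in the same wells was read as CellTiter-Glo luminescence after 30 min at room temperature.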

[10] = qHTS assay to identify small molecule agonists of the NFkB signaling pathway - cell viability counter screen (AID 1159515; calls by dose curve; further: series mostly up to about 61 µM; nearly all actives have a fitted effect of over 55% in size)
Procedure, shortened: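 Viability in NFkB-bla ME-180 cells was measured by CellTiter-Glo luminescence, 30 min room temperature, in wells already treated 5 hr with compounds and read for reporter FRET.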

[11] = qHTS assay to identify small molecule agonists of the endoplasmic reticulum stress response signaling pathway - cell viability counter screen (AID 1159517; calls by dose curve)
Procedure, shortened: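 Counter-screen wells were identical to the reporter wells. Cells were plated at 1,500 per well and dosed for 5 hr, then read for luminescence 30 min after CellTiter-Glo addition.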

[12] = qHTS assay to identify small molecule antagonists of the retinoid-related orphan receptor gamma (ROR-gamma) signaling pathway - cell viability counter screen (AID 1159520); further: nearly all actives have a fitted effect of over 50% in size
Procedure, shortened: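 Tet-on ROR gamma CHO cells were given compounds for 2 hr, then doxycycline hyclate at 1 uM final, and incubated 16 hr at 37 C. Viability was measured as ATP content by CellTiter-Glo luminescence.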

[13] = target: Nuclear receptor ROR-gamma (Homo sapiens) (UniProt P51449); experiment: qHTS assay to identify small molecule antagonists of the retinoid-related orphan receptor gamma (ROR-gamma) signaling pathway (AID 1159521)
Procedure, shortened: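 Tet-on ROR-gamma CHO cells with ROR response element-luciferase reporter; compounds added 2 hr before 1 uM doxycycline induction, then 16 hr at 37 C. Antagonism scored as decreased ONE-Glo luminescence.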

[14] = qHTS assay to identify small molecule agonists of the AP-1 signaling pathway - cell viability counter screen (AID 1159525; calls by dose curve; further: nearly all actives have a fitted effect of over 55% in size)
Procedure, shortened: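 AP-1-bla ME-180 cells in Opti-MEM with 0.5% dialyzed FBS, compound exposure 5 h at 37 C in 15-point titration. Viability read in the same wells as ATP content by CellTiter-Glo luminescence, normalised to tetra-n-octylammonium bromide and DMSO controls.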

[15] = qHTS assay to identify small molecule agonists of the AP-1 signaling pathway (AID 1159526; calls by dose curve)
[16] = target: Vitamin D3 receptor (Homo sapiens) (UniProt P11473); experiment: qHTS assay to identify small molecule antagonists of the vitamin D receptor (VDR) signaling pathway (AID 743223; active means well fitted inhibition curve with a large enough effect in the signal ratio in the repeat runs, not every such curve was filed as active; the % refers to the signal ratio)
Procedure, shortened: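 VDR-bla cells were treated with compound plus 3 nM final 1alpha,25-dihydroxyvitamin D3 for 16 h at 37C. Beta-lactamase reporter read by B/G FRET substrate fluorescence after 2 h at room temperature. qHTS format.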

[17] = target: Retinoic acid receptor RXR-alpha (Homo sapiens) (UniProt P19793); experiment: qHTS assay to identify small molecule agonists of the RXR signaling pathway (AID 1159527; calls by dose curve; further: nearly all actives have a fitted effect of over 35% in size)
Retinoic acid receptor RXR-alpha (Homo sapiens), sequence (P19793 whole entry, looked up): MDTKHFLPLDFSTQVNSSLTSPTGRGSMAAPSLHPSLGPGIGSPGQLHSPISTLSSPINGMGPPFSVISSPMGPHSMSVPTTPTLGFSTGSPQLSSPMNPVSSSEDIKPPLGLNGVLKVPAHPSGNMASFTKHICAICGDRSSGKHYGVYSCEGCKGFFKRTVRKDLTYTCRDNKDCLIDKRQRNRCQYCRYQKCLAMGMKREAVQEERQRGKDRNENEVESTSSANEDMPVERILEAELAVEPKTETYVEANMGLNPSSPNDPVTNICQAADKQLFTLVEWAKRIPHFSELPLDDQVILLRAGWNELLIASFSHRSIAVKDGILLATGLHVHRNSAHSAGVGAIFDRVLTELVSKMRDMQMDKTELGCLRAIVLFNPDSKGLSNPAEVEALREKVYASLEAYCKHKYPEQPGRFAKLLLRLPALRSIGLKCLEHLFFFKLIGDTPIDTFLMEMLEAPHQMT
Procedure, shortened: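 GeneBLAzer RXR-alpha-UAS-bla HEK 293T cells in 2% charcoal-stripped FBS medium were exposed to compounds for 16 hr at 37 C in agonist mode. Beta-lactamase reporter read as 460/530 nm FRET ratio after 2 hr substrate loading.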

[18] = target: Bile acid receptor (Homo sapiens) (UniProt Q96RI1); experiment: qHTS assay to identify small molecule agonists of the farnesoid-X-receptor (FXR) signaling pathway (AID 743220; active means well fitted activation curve with a large enough effect in the signal ratio in the repeat runs, not every such curve was filed as active; the % refers to the signal ratio)
Bile acid receptor (Homo sapiens), sequence (Q96RI1 whole entry, looked up): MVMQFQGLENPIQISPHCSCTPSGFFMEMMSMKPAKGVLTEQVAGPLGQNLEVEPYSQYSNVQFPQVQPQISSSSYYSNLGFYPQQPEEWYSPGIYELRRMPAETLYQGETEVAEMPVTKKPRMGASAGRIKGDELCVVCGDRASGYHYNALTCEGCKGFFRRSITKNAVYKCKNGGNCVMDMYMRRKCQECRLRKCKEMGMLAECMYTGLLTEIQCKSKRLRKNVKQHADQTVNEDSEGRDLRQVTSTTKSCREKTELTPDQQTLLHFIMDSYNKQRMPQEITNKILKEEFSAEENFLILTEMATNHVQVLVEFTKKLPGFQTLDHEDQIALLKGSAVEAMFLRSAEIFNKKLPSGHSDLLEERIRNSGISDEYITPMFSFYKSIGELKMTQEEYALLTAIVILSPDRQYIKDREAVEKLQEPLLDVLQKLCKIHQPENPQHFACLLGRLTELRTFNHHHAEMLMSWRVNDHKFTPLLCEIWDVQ
Procedure, shortened: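 Beta-lactamase reporter under UAS control in GeneBLAzer FXR HEK 293T cells (5000/well) measured with LiveBLAzer FRET substrate after 2 h at room temperature. Compound exposure lasted 16 h at 37C.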

Measured: Potency

CC(=O)c1ccc2c(c1)[C@H](NC(=O)c1ccc(F)cc1)[C@@H](O)C(C)(C)O2
inactive: [1] | [2] | [3] | [4] | [5] | [6] | [7] | [8] | [9] | [10] | [11] | [12] | [13] | [14] | [15]

Cc1cccc(OCCOc2cccc(C)c2)c1
inactive: [1] | [2] | [3] | [4] | [5] | [6] | [8] | [10] | [11] | [12] | [13] | [14] | [15]

CCN(CC)C(C)=O
inactive: [1] | [2] | [3] | [4] | [6] | [7] | [16] | [8] | [10] | [12] | [13] | [15]

O=c1c2ccccc2nnn1CCl
inactive: [1] | [2] | [3] | [4] | [5] | [6] | [7] | [16] | [8] | [9] | [10] | [11] | [12] | [13] | [14] | [15] | [17]

Cc1occc1S
inactive: [1] | [2] | [3] | [4] | [5] | [6] | [7] | [16] | [8] | [10] | [12] | [13] | [14]

O=C(Cl)c1ccc([N+](=O)[O-])cc1
inactive: [1] | [2] | [3] | [4] | [5] | [6] | [8] | [10] | [11] | [12] | [13] | [14] | [15] | [17]

CCOC(=O)CC(C)C
inactive: [1] | [2] | [3] | [5] | [6] | [7] | [8] | [9] | [10] | [12] | [13] | [14] | [15]

CC(C)CCCC(C)CCO (configuration not stated)
inactive: [1] | [2] | [3] | [5] | [18] | [6] | [9] | [10] | [11] | [12] | [13] | [14] | [15]

CN(C)CCCOc1nn(Cc2ccccc2)c2ccccc12
inactive: [2] | [4] | [5] | [6] | [8] | [9] | [10] | [11] | [12] | [13] | [14] | [17]
